# PubChem BioAssay
# This is one part of the list. Calls of active or inactive are those of the source.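 The calls were made as follows, unless noted: active = mean inhibition above a cutoff equal to the average over all tested compounds plus one standard deviation (cut at about 70% in these data); inactive = the rest.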
# Assays:
# [1] = target: Photoreceptor-specific nuclear receptor (Homo sapiens) (UniProt Q9Y5X4); test: retest of NR2E3-NCOR disrupting agonists – cell-based, luminescence, CHO-S two-hybrid, confirmation (AID 624378;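 active = average inhibition above a cutoff equal to the mean inhibition of all tested compounds plus one SD, cut at about 70% in these data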;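 also: 0% = DMSO in NR2E3 cells and 100% = DMSO in cells lacking NR2E3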); settings: CHO-S mammalian two-hybrid NR2E3-NCOR, luciferase luminescence; at 3.98 µM; stronger effect = higher value
# [2] = nonselective effects on VP16 transactivation – cell-based, luminescence, CHO-S, high throughput, counter-screen for NR2E3 agonist project, confirmation (AID 624379); settings: CHO-S GAL4-VP16 luciferase reporter, at 3.98 µM, stronger effect = higher value;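 also: 0% = DMSO with VP16-transfected cells and 100% = DMSO with cells lacking VP16; higher means less reporter light so more repression of VP16 activity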
# [3] = VP16-driven transactivation reporter suppression – cell-based, luminescence, HEK293, counter-screen for COUP-TFII antagonist project (AID 687007; in the data active = inhibition above about 13%); settings: HEK293 Gal4-VP16 luciferase reporter, at 8.5 µM, stronger effect = higher value
# [4] = target: COUP transcription factor 2 (Homo sapiens) (UniProt P24468); test: retest of COUP-TFII reporter suppressors – cell-based, luciferase reporter, HEK293, triplicate, confirmation (AID 687008;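 active = mean inhibition over three repeats above a set limit taken from the earlier primary screen, cut at about 38% in these data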;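 also: 100% = cells given the luciferase reporter alone without the COUP-TF2 vector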); settings: HEK293 NGFI-A luciferase reporter, luminescence; at 8.5 µM; stronger effect = higher value
# [5] = StAR promoter reporter inhibitors, counter-screen for LRH-1 inverse agonist project, cell-based, luminescence, high throughput (AID 651611; in the data active = inhibition above about 28%); settings: StAR promoter luciferase reporter counterscreen, at 3.6 µM, stronger effect = higher value
# [6] = target: Nuclear receptor subfamily 5 group A member 2 (Homo sapiens) (UniProt O00482); test: NR5A2 activity suppression in reporter cells – cell-based, luminescence, confirmation (AID 651613; in the data active = inhibition above about 42%;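 also: HEK293T cells co-transfected with LRH-1 and StAR promoter luciferase reporter; 0% = vehicle wells and 100% = parental cells lacking receptor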); settings: cell-based LRH-1 luciferase reporter, inverse agonism; at 3.6 µM; stronger effect = higher value
# [7] = target: Steroidogenic factor 1 (Homo sapiens) (UniProt Q13285); test: inverse agonism at SF1 nuclear receptor – cell-based, luminescence, high throughput, counter-screen for LRH-1 inverse agonist project (AID 651614; in the data active = inhibition above about 44%;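 also: cells cotransfected with StAR promoter reporter and SF1 expression vector; 0% = vehicle on cells with receptor and 100% = vehicle on cells lacking receptor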); settings: cell-based SF1 luciferase reporter, at 3.6 µM, stronger effect = higher value
# [8] = compounds suppressing VP16-driven luciferase signal – cell-based, luminescence, high throughput, counter-screen for LRH-1 inverse agonist project (AID 651615; in the data active = inhibition above about 33%); settings: Gal4-VP16 luciferase reporter cells, at 3.6 µM, stronger effect = higher value
# [9] = reduced OD of V66 E. coli with T4 gene 2 phage – absorbance, RecBCD inhibitor project, confirmation (AID 651982;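 active = mean inhibition over triplicates exceeding the hit threshold derived in the original primary screen, cut at about 11% in these data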); settings: E. coli V66 + T4 2- phage, growth OD; at 11.9 µM; stronger effect = higher value
# [10] = bacterial growth inhibition – absorbance, high throughput, counter-screen for RecBCD inhibitor project (AID 651983; in the data active = inhibition above about 20%;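 also: E. coli strain V66 grown with compound alone and no phage infection; 0% = bacteria with DMSO vehicle only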); settings: E. coli viability, absorbance (OD) growth; at 11.9 µM; stronger effect = higher value
# [11] = reduced optical density, T4-challenged addAB+ bacteria – absorbance, E. coli V3065, T4 phage, counter-screen for RecBCD inhibitor project, confirmation (AID 651984;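 active = mean inhibition above the solvent-only control wells' mean plus 3 SD, cut at about 22% in these data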;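 also: higher means less bacterial growth from phage killing when AddAB is blocked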); settings: E. coli expressing H. pylori AddAB + T4 phage, OD growth; at 11.9 µM; stronger effect = higher value; gene 2 mutant T4, recBCD-deleted host
# [12] = tested on: DAF-12 nuclear receptor (Heterodera glycines), GAL4-LBD fusion; test: hgDAF-12 GAL4 fusion reporter activation, retest – cell-based, luminescence, HEK293, GAL4-LBD fusion, confirmation (AID 743050;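 active = mean activation over triplicate wells above the hit cutoff derived from the earlier primary screen, cut at about 11% in these data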;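 also: 0% = DMSO low control and 100% = 2 mM sodium butyrate high control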); settings: HEK293 GAL4-hgDAF12 luciferase reporter, agonist mode; at 6.8 µM; stronger effect = higher value; percent of butyrate response
# [13] = target: Oxysterols receptor LXR-beta (Homo sapiens) (UniProt P55055); test: nonspecific reporter activation via LXR – cell-based, luminescence, HEK293, H. glycines campaign, counter-screen for hgDAF-12 agonist project, confirmation (AID 743051;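 active = mean activation of the triplicate above a set limit carried over from the primary screen, none filed active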); settings: HEK293 Gal4-LXR luciferase reporter, 24 h; at 6.8 µM; stronger effect = higher value
# Sequence of Oxysterols receptor LXR-beta (Homo sapiens) (P55055 whole entry, looked up, the tested form may be a part): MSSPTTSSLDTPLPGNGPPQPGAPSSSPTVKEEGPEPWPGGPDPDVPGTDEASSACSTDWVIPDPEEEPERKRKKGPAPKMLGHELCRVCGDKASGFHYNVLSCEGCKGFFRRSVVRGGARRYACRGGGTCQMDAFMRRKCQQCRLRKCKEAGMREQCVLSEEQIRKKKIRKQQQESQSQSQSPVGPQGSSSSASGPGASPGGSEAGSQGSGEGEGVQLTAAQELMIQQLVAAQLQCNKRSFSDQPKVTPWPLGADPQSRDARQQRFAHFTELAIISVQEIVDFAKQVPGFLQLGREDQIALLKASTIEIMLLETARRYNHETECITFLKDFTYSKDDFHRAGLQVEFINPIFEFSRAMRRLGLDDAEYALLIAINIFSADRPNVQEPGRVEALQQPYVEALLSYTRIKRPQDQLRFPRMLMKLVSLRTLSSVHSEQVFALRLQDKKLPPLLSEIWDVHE
# Sequence of COUP transcription factor 2 (Homo sapiens) (P24468 whole entry, looked up): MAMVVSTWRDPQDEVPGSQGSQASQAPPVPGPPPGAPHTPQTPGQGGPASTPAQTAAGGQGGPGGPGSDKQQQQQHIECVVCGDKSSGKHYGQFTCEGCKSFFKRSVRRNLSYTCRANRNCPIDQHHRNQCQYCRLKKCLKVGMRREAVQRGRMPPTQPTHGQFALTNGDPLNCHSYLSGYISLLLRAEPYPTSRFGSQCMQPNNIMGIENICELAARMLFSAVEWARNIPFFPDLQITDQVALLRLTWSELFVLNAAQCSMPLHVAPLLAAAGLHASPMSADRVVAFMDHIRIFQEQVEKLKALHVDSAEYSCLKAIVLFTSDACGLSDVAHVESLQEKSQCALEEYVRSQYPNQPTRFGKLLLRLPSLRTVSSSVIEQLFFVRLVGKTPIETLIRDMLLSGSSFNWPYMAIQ
# Sequence of Nuclear receptor subfamily 5 group A member 2 (Homo sapiens) (O00482 whole entry, looked up): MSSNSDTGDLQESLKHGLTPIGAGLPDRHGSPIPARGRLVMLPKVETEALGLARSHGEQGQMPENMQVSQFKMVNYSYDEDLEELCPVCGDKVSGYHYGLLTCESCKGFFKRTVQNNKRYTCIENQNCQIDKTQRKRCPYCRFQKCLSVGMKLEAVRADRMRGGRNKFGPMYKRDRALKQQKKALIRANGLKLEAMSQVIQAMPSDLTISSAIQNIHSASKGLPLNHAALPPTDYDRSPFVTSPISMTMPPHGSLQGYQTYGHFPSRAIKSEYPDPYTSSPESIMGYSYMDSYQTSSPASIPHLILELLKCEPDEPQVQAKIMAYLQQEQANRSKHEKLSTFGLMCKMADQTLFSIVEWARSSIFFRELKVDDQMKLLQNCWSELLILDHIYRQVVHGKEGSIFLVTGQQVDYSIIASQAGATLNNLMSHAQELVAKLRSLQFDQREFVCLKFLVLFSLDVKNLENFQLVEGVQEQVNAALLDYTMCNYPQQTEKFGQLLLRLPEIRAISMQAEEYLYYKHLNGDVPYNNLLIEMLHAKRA
# Sequence of Photoreceptor-specific nuclear receptor (Homo sapiens) (Q9Y5X4 whole entry, looked up, the tested form may be a part): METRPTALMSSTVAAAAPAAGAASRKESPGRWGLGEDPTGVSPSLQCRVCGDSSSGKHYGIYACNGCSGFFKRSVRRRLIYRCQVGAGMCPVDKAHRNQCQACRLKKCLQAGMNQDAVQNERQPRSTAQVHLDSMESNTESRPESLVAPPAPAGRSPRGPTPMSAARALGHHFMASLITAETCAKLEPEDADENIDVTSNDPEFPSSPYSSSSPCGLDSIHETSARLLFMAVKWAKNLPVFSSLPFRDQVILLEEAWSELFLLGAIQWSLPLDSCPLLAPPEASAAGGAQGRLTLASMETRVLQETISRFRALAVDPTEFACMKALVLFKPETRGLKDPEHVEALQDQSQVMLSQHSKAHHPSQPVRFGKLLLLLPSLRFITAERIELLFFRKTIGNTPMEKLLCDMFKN
# Sequence of Steroidogenic factor 1 (Homo sapiens) (Q13285 whole entry, looked up, the tested form may be a part): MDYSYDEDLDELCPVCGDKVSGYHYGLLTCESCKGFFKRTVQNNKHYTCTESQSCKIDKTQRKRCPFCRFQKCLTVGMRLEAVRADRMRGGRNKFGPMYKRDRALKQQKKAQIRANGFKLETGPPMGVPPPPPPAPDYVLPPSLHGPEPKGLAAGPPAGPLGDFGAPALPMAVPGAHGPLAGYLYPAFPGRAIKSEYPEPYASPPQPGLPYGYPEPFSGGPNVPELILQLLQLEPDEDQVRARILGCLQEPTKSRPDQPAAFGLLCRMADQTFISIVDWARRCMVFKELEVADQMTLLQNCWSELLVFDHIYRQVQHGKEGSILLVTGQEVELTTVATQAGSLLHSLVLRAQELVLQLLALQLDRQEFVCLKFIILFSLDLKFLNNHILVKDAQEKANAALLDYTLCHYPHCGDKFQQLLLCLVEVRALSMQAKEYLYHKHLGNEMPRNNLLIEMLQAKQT
compound,measurement,setting,value
COc1ccc(S(=O)(=O)N2CCN(C(C)C(=O)Nc3ccc(C(C)C)cc3)CC2)cc1 (centres undefined),inhibition,[1],-2.85% (inactive)
same,inhibition,[2],-0.89% (inactive)
CCC(C)N1C(=O)S/C(=C/c2ccc(Sc3nc4ccccc4[nH]3)o2)C1=O (centres undefined),inhibition,[1],85.7% (active)
same,inhibition,[2],69.8% (inactive)
Cc1ccc(S(=O)(=O)N2[C@@H](c3ccc(Br)cc3)C(C(=O)O)=C[C@H]2CC2CCCC2)cc1,inhibition,[1],26.2% (inactive)
same,inhibition,[2],26.5% (inactive)
O=C(CSc1nc(Nc2ccccc2)nc(N2CCOCC2)n1)Nc1cc(Cl)ccc1O,inhibition,[1],31.7% (inactive)
same,inhibition,[2],20.4% (inactive)
COC(=O)c1sccc1NC(=O)CSc1ccccc1NS(=O)(=O)c1cc(Cl)ccc1Cl,inhibition,[1],84% (active)
same,inhibition,[2],74.7% (active)
Cc1[nH]n(-c2cccc(Cl)c2)c(=O)c1-c1ccc(Cl)cc1,inhibition,[1],97.8% (active)
same,inhibition,[2],71.3% (active)
Cn1c(Cc2cccc3ccccc23)nnc1SCC(=O)N1CCN(c2cccc(Cl)c2)CC1,inhibition,[1],78.1% (active)
same,inhibition,[2],30.7% (inactive)
same,inhibition,[3],-7.02% (inactive)
same,inhibition,[4],30.3% (inactive)
O=C(CCC(=O)N1CCN(S(=O)(=O)c2ccc(Cl)cc2)CC1)NCc1cccc(C(F)(F)F)c1,inhibition,[1],93.6% (active)
same,inhibition,[2],81.6% (active)
same,inhibition,[3],7.21% (inactive)
same,inhibition,[4],53.4% (active)
S=C(NCC1CCCO1)N1CCN(c2ccc(Cl)c(Cl)c2)CC1 (centres undefined),inhibition,[1],89.2% (active)
same,inhibition,[2],73.3% (active)
CN(C(=O)CN1CCN(c2cc(-c3ccc(OCc4ccccc4)cc3)ncn2)CC1)c1ccccc1,inhibition,[1],51.3% (inactive)
same,inhibition,[2],52.7% (inactive)
same,inhibition,[5],14.7% (inactive)
same,inhibition,[6],46.5% (active)
same,inhibition,[7],46.4% (active)
same,inhibition,[8],25.7% (inactive)
same,inhibition,[3],1.06% (inactive)
same,inhibition,[4],31.7% (inactive)
O=C(/C=C/c1ccc([N+](=O)[O-])o1)NNC(=O)c1ccc(F)cc1,inhibition,[1],83.5% (active)
same,inhibition,[2],18.6% (inactive)
same,inhibition,[9],27.6% (active)
same,inhibition,[10],44.5% (active)
same,inhibition,[11],104% (active)
CCCCCc1c(-c2ccc(OC)c(OC)c2)ncn1CCc1ccccc1OC,inhibition,[1],73.5% (active)
same,inhibition,[2],35.4% (inactive)
same,inhibition,[3],4.25% (inactive)
same,inhibition,[4],25.6% (inactive)
CCN(CC)S(=O)(=O)c1ccc(N(C)Cc2ccc(C(F)(F)F)cc2)nc1,inhibition,[1],34.6% (inactive)
same,inhibition,[2],41.8% (inactive)
same,inhibition,[3],-6.6% (inactive)
same,inhibition,[4],22.6% (inactive)
COc1cccc(CNc2nc(NCc3ccccc3OC)nc3ccsc23)c1,inhibition,[1],82% (active)
same,inhibition,[2],61.6% (inactive)
same,inhibition,[3],2.96% (inactive)
same,inhibition,[4],18.9% (inactive)
COc1cc(CC(=O)Nc2nc(-c3ccc(F)c(F)c3)cs2)cc(OC)c1OC,inhibition,[1],94.2% (active)
same,inhibition,[2],86.9% (active)
same,inhibition,[3],-0.07% (inactive)
same,inhibition,[4],44.8% (active)
COCCNc1nc(-n2nc(C)cc2C)nc2sc3c(c12)CCCC3,inhibition,[1],-8.21% (inactive)
same,inhibition,[2],-32% (inactive)
O=C1C=C(c2ccnc3cc(Cl)ccc23)C[C@@H](c2ccc3c(c2)OCO3)C1,inhibition,[1],91.6% (active)
same,inhibition,[2],76.5% (active)
same,inhibition,[3],2.65% (inactive)
same,inhibition,[4],44.8% (active)
CN(Cc1cn(Cc2ccc(C(F)(F)F)cc2)nn1)C1CN(Cc2cn(Cc3ccc(C(F)(F)F)cc3)nn2)S(=O)(=O)C1 (centres undefined),inhibition,[1],86.8% (active)
same,inhibition,[2],63.3% (inactive)
CSc1nsc(SC)c1NC(=O)OC1CCCCC1,inhibition,[1],-5.88% (inactive)
same,inhibition,[2],-17.6% (inactive)
COc1ccc(CC(=O)Nc2nc(-c3ccc(F)c(F)c3)cs2)cc1OC,inhibition,[1],98% (active)
same,inhibition,[2],81.8% (active)
same,inhibition,[3],2.71% (inactive)
same,inhibition,[4],55.4% (active)
O=S(=O)(c1cccc(Cn2nnc(-c3ccc(F)cc3)n2)c1)N1CCOCC1,inhibition,[1],34.9% (inactive)
same,inhibition,[2],39.4% (inactive)
CN(C)C(=S)N=c1ssc(=S)n1Cc1ccco1,inhibition,[1],-16.6% (inactive)
same,inhibition,[2],-46.1% (inactive)
Cc1ccnc(NC(=O)C2CCN(S(=O)(=O)c3c(C)c(C)cc(C)c3C)CC2)c1,inhibition,[1],83.3% (active)
same,inhibition,[2],21.8% (inactive)
same,inhibition,[5],6.87% (inactive)
same,inhibition,[6],36.1% (inactive)
same,inhibition,[7],13.2% (inactive)
same,inhibition,[8],21.5% (inactive)
same,activation,[12],7.81% (inactive)
same,activation,[13],0.16% (inactive)
c1ccc(C(=NNc2nc3ccccc3s2)c2ccccn2)cc1,inhibition,[1],22.6% (inactive)
same,inhibition,[2],11.6% (inactive)
COc1cccc(CNS(=O)(=O)c2ccc3c(c2)CC(C)N3C(=O)C2CCC2)c1 (centres undefined),inhibition,[1],73.3% (active)
same,inhibition,[2],58.5% (inactive)
CCc1cc2c(NC3CCCC3)ncnc2s1,inhibition,[1],88.5% (active)
same,inhibition,[2],64% (inactive)
same,inhibition,[3],5.31% (inactive)
same,inhibition,[4],29.9% (inactive)
N#Cc1c(-c2ccccc2)nc(SCc2cccc(C(F)(F)F)c2)[nH]c1=O,inhibition,[1],43.6% (inactive)
same,inhibition,[2],30.9% (inactive)
COc1ccc(CNc2ncnc3ccccc23)cc1,inhibition,[1],82.4% (active)
same,inhibition,[2],75.7% (active)
same,inhibition,[5],11.2% (inactive)
same,inhibition,[6],63.6% (active)
same,inhibition,[7],55.6% (active)
same,inhibition,[8],62.8% (active)
same,inhibition,[3],0.55% (inactive)
same,inhibition,[4],47.6% (active)
N#C[C@]1(S(=O)(=O)c2ccccc2)C[C@@H]2ON=C(c3cccc(Br)c3)[C@@H]2C1,inhibition,[1],88.5% (active)
same,inhibition,[2],75.2% (active)
same,inhibition,[3],2.59% (inactive)
same,inhibition,[4],14.3% (inactive)
